Measured values: PubChem BioAssay (EPA / NIEHS)
Records with an inconclusive call do not appear. Calls of active or inactive are those of the source. How the source made its calls: active means hit-call score of the fitted dose curve at least 0.9, where 1 is the maximum; inconclusive means response in the unintended direction; inactive means score below 0.9.

Assay: ACEA_ER_AUC_viability: ACEA Biosciences xCELLigence Real-Time Cell Analysis on Estrogen Receptor Agonism for Viability (AID 2283782)
Method in brief: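 Read-out: real-time electrical impedance (RT-CES) area under curve, loss of signal taken as reduced viability, normalized to DMSO baseline. T-47D cells, charcoal-stripped serum medium, compounds up to 100 uM final, continuous exposure, 80 h.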
With `CN(C)CCCNCCCN(C)C` the AC50 was 50 µM (active).
For `CC(C)COC(=O)c1ccccc1`, the outcome was “inactive”.
For `C=C/C(C)=C/C/C=C(\C)CCC=C(C)C`, the AC50 was 89.9 µM (active).
For `CC/C=C\CCOC(C)OCC` (centres undefined), the outcome was “inactive”.
For `CC(=O)CCC=C(C)CCC=C(C)C`, the AC50 was 63.6 µM (active).
For `Cc1cc(O)c(C)c(C)c1O`, the AC50 was 76.1 µM (active).
In the case of `NC(N)=NC(N)=NCCc1ccccc1`, the outcome is reported as “inactive”.
For `O=C(O)c1ccc(C(=O)O)c(C(=O)O)c1`, the outcome was “inactive”.
With `OC[C@@H](O)[C@H](O)[C@@H](O)[C@@H](O)CO` the outcome was “inactive”.
With `O=C(Nc1cccc(Cl)c1)OCC#CCCl` the AC50 was 56.3 µM (active).
For `CCCCC1CCCCC(=O)O1` (centres undefined), the outcome was “inactive”.
With `O=C(O)C(F)(F)OC(F)(F)C(F)(F)OC(F)(F)C(F)(F)C(F)(F)C(F)(F)F` the outcome was “inactive”.
In the case of `Cc1ccccc1S`, the outcome is reported as “inactive”.
With `CC(C)CCOC(=O)CC(C)C` the outcome was “inactive”.
With `CCCC1CCOC(C)S1` (centres undefined) the outcome was “inactive”.
For `CC(=O)CCc1ccc(O)cc1`, the outcome was “inactive”.
For `CC(CO)(CO)[N+](=O)[O-]`, the outcome was “inactive”.
For `CCCCCCCCCC(=O)OCC`, the outcome was “inactive”.
In the case of `CCCCC(CC)COC(=O)COc1ccc(Cl)cc1C` (centres undefined), the outcome is reported as “inactive”.
For `Nc1ccn([C@H]2CC[C@@H](CO)O2)c(=O)n1`, the outcome was “inactive”.
With `CC/C=C\CCCCCCCCCCOC(C)=O` the outcome was “inactive”.
For `O=C(C=Cc1ccccc1)OCCCc1ccccc1`, the AC50 was 60 µM (active).
With `CCCC1CCC(=O)CC1` the outcome was “inactive”.
For `NS(=O)(=O)c1cc(C(=O)O)c(NCc2ccco2)cc1Cl`, the outcome was “inactive”.
In the case of `CCCCCc1cccc(=O)o1`, the outcome is reported as “inactive”.
In the case of `CCCCCCCCCCCCCC(=O)OCC`, the AC50 is reported as 50 µM (active).
In the case of `C=C(C)CCCC(C)CCO` (centres undefined), the AC50 is reported as 50 µM (active).
In the case of `c1ccc(-c2nn[nH]n2)cc1`, the outcome is reported as “inactive”.
With `COc1ccc(C(C)=O)cc1` the outcome was “inactive”.
For `CCCCCCOC(C)=O`, the AC50 was 38.5 µM (active).
With `CC(=O)CC(C)(C)C1CCCCC1` the outcome was “inactive”.
In the case of `CC1=CC(=O)[C@H]2C[C@@H]1C2(C)C`, the AC50 is reported as 31 µM (active).
For `Cc1cc(N)n(-c2ccccc2)n1`, the outcome was “inactive”.
For `CCOC(=O)C(=O)OCC`, the outcome was “inactive”.
With `CC/C=C\CCOC(=O)C(C)C` the outcome was “inactive”.
In the case of `CCCCOC(=O)C(C)OC(=O)CCC` (centres undefined), the outcome is reported as “inactive”.
For `N#CCCNCCC#N`, the outcome was “inactive”.
For `N=C1N=C(N)c2ccccc21`, the AC50 was 74 µM (active).
With `C[Si]1(C)N[Si](C)(C)N[Si](C)(C)N1` the outcome was “inactive”.
